Only some compounds are listed: those with a hit (about 2.8% of all), similar ones and a draw of the others.
PAFAH1B2 FP inh: PAFAH1B2 enzyme inhibitors, primary screen, biochemical, fluorescence polarization, human | recombinant PAFAH1B2, FP-rhodamine activity probe | 1.2% of 340,000 active | Platelet-activating factor acetylhydrolase IB subunit alpha2 (Homo sapiens), P68402 | AID 492953, 2010 | inhibition, % at 3.39 µM;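 active = inhibition above the mean of all tested compounds plus 3 SD, cut at about 24% in these data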;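 also: 0% = enzyme with DMSO and 100% = wells lacking PAFAH1B2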
Target sequence (P68402 whole entry, looked up): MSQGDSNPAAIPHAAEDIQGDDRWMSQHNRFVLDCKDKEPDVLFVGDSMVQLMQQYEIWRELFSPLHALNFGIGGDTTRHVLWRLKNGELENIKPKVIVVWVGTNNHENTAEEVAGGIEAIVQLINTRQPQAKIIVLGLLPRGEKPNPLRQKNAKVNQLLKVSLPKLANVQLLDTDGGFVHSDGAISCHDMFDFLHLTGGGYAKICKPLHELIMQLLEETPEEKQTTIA
PAFAH1B3 inh: PAFAH1B3 enzyme inhibitors, primary screen, biochemical, fluorescence polarization, human; Platelet-activating factor acetylhydrolase IB subunit alpha1 (Homo sapiens), Q15102; recombinant PAFAH1B3, FP-rhodamine probe; inhibition, % at 3.39 µM; 0.28% of 340,000 active;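 active = inhibition above the screen-wide average of all tested compounds plus 3 SD, cut at about 25% in these data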;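 also: 0% = enzyme with DMSO only and 100% = wells lacking PAFAH1B3 protein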
PME-1 inh: PME-1 inhibitors via competitive probe labeling, primary screen, biochemical, fluorescence polarization, FP-Rh probe, HTS. recombinant PME-1. Protein phosphatase methylesterase 1 (Homo sapiens), Q9Y570. inhibition, % at 5.9 µM. 0.53% of 320,000 active;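 active = inhibition above the campaign mean of all compounds plus 3 SD, cut at about 26% in these data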;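 also: competitive labeling of PME-1 active site by serine hydrolase directed probe; 0% = PME-1 with DMSO and 100% = wells lacking PME-1 enzyme; inhibitors block probe labeling so polarization falls and inhibition rises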
Target sequence (Q9Y570 whole entry, looked up): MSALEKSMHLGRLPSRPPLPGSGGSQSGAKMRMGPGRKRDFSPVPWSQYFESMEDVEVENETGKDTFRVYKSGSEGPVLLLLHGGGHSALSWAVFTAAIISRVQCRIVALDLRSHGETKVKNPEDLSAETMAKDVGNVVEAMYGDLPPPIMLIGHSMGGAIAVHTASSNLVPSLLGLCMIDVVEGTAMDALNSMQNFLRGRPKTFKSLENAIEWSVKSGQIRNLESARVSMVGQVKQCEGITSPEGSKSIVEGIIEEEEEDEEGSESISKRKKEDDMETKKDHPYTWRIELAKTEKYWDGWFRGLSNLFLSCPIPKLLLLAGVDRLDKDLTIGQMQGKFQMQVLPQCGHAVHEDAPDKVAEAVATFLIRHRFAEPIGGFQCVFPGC
PAFAH2 inh: PAFAH2 enzyme inhibitors, primary screen, biochemical, fluorescence polarization, human; Platelet-activating factor acetylhydrolase 2, cytoplasmic (Homo sapiens), Q99487; recombinant PAFAH2, FP-rhodamine activity probe; inhibition, % at 3.39 µM; 0.99% of 340,000 active; AID 492956, 2010;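 active = inhibition above the mean over all tested compounds plus 3 SD, cut at about 30% in these data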;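 also: inhibitors block probe labeling of enzyme so polarization drops; 0% = enzyme with DMSO and 100% = wells lacking PAFAH2 protein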
pPAFAH inh: pPAFAH enzyme inhibitors, primary screen, biochemical, fluorescence polarization, human. 1.5% of 330,000 active. Platelet-activating factor acetylhydrolase (Homo sapiens), Q13093. AID 463082, 2010. recombinant pPAFAH, FP-rhodamine probe fluorescence polarization. inhibition, % at 3.39 µM;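 active = inhibition above the mean inhibition across the screen plus 3 SD, cut at about 25% in these data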;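 also: inhibitors block binding of the rhodamine activity-based probe so polarization drops; 0% = enzyme with DMSO and 100% = wells lacking pPAFAH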
Fam108B counter: mouse Fam108B serine hydrolase inhibitors, primary screen, counter-screen for RBBP9 inhibitor project, biochemical, fluorescence polarization; 0.33% of 300,000 active; recombinant Fam108B, FP-Rh probe fluorescence polarization; AID 1947, 2009; inhibition, % at 9.51 µM;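 active = inhibition above the screen mean inhibition plus 3 SD, computed separately per campaign, cut at about 18% in these data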;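 also: inhibitors lower polarization as less probe binds the enzyme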
Numbers without * were called inactive; . = no result given.

SMILES	PAFAH1B2 FP inh	PAFAH1B3 inh	PME-1 inh	PAFAH2 inh	pPAFAH inh	Fam108B counter
CCOC(=O)N1CCN(S(=O)(=O)c2ccc(C(=O)NNc3nc4cc(C)cc(C)c4s3)cc2)CC1	2	16	4	14	28*	7
Cc1ccc(CS(=O)(=O)Cc2ccc(C(=O)NCCCN3CC(C)CC(C)C3)o2)cc1 (stereo not drawn)	-6	2	-4	-2	31*	0
Cn1cc(-c2cccc(C(F)(F)F)c2)cc(C#N)c1=O	2	10	3	-6	9	1
CC1CC(C)CN(C(=O)CN2C(=O)NC(c3ccccc3)(c3ccccc3)C2=O)C1 (stereo not drawn)	26*	0	3	-1	3	.
COc1ccc(NS(=O)(=O)c2ccc(N3CCCC3)c(NC(=S)Nc3ccc(SC(F)F)cc3)c2)cc1	1	-2	10	4	34*	3
O=C1NCCOC(=O)[C@H](Cc2ccc(F)cc2)C/C=C\C[C@H]1CC(=O)N(CCO)Cc1ccccc1	30*	4	.	0	7	.
CCOc1ccc(NC(=O)COC(=O)Cn2cnc3ccccc32)cc1	2	4	.	-5	8	.
COc1ccc(S(=O)(=O)N(C)C[C@@H]2Oc3ccc(NS(C)(=O)=O)cc3C(=O)N([C@@H](C)CO)C[C@H]2C)cc1	3	4	.	11	2	.
O=c1[nH]c2c(s1)C(c1ccc(O)cc1)C1C3CCC(C3)C1S2 (stereo not drawn)	27*	6	4	-2	10	6
CCOC(=O)c1[nH]c(=O)[nH]c1CNc1ccccc1C#N	4	7	2	11	4	-3
CCOc1ccc(NS(=O)(=O)c2ccc(OC)c(NC(=O)c3ccc4c(c3)OCCO4)c2)cc1	-5	-3	-23	-11	27*	-17
CN(c1ccc(O)cc1)c1nc(-c2cccs2)cs1	-3	8	3	4	8	3
CC(OC(=O)c1cc(S(=O)(=O)N2CCOCC2)ccc1F)C(=O)NC1CCCCC1C (stereo not drawn)	2	2	4	4	-2	-2
CC(C)CC(OC(=O)c1nsc(Cl)c1Cl)C(=O)NCC1CCCO1 (stereo not drawn)	6	-3	1	7	9	1
C/C(=N\Nc1cc(C)nc(-c2ccccc2O)n1)c1ccccc1	3	1	-5	-6	-5	-4
CCC(C)c1c(N)n(S(=O)(=O)c2ccc(C)cc2)oc1=O (stereo not drawn)	42*	-2	.	2	.	.
COc1ccc(NS(=O)(=O)c2cccc(C(=O)NNC(=O)CNC(=O)c3cccc(C)c3)c2)cc1	0	7	-2	-6	34*	-4
O=c1[nH]c(C2CCN(S(=O)(=O)c3ccccc3C(F)(F)F)CC2)nc2c1nnn2Cc1ccccc1	-2	4	17	6	0	-6
O=C(Nc1cccc(N2C(=O)C=CC2=O)c1)c1cccs1	-2	-2	-18	-17	0	-8
CC(Sc1ccc(Cl)cc1)C(=O)Nc1ccc(S(=O)(=O)N2CCOCC2)cc1 (stereo not drawn)	31*	13	-2	3	9	-3
CC(Cc1nnc(N)s1)c1ccccc1 (stereo not drawn)	13	8	1	11	2	-1
Cc1cc([N+](=O)[O-])c2c(c1C)C1C=CCC1C(c1ccccn1)N2 (stereo not drawn)	.	.	7	.	28*	12
CCN(C(=O)COC(=O)C1CC1C)c1c(N)n(Cc2ccccc2)c(=O)[nH]c1=O (stereo not drawn)	-6	-2	.	-4	.	.
COc1ccc(-c2cc3ccc(OC(C)C(=O)O)cc3oc2=O)cc1 (stereo not drawn)	6	6	.	-1	.	.
CCN(CC)C(=O)C1=C(C)Nc2ncnn2C1c1cccnc1 (stereo not drawn)	-5	4	-2	1	4	1
SMILES	PAFAH1B2 FP inh	PAFAH1B3 inh	PME-1 inh	PAFAH2 inh	pPAFAH inh	Fam108B counter
O=C(C1CCC(CNS(=O)(=O)c2cccs2)CC1)N1CCN(c2ccc(Cl)cc2)CC1 (stereo not drawn)	-3	0	4	3	8	1
CC(=O)c1cc(N2CCC(C(=O)O)CC2)ccc1[N+](=O)[O-]	.	.	-9	.	3	3
Cc1cccc(-n2c(SCc3cc(=O)n4ccsc4n3)nc3ccccc32)c1	-13	-6	-10	-14	26*	-16
O=C(OCc1c(-c2ccccc2)ncc2ccccc12)c1cccc(Br)c1	-4	-7	-10	-2	3	.
O=c1[nH]nc(SCc2cc(Cl)ccc2Cl)c(=O)[nH]1	29*	4	-3	1	0	-4
Cc1cc(C(=O)NNC(=O)c2ccc(F)cc2)c(C)s1	5	-1	.	4	8	.
Brc1ccc(C2Nc3cccc4cccc(c34)N2)cc1	6	10	.	-1	.	.
COc1cc2c(c(OC)c1O)C(=O)CO2	5	2	-2	6	6	2
Cc1cc(SCC2=NNC(=O)C2)c(Cl)cc1Cl	4	10	3	-7	28*	3
NC(=S)n1[nH]c(-c2ccc([N+](=O)[O-])cc2)c(N=Nc2cccc([N+](=O)[O-])c2)c1=O	27*	19	.	39*	.	.
Cc1ccc2cc(C3C(C#N)=C(N)Oc4c3ccc3cccnc43)c(=O)[nH]c2c1 (stereo not drawn)	9	10	12	13	27*	0
Cc1ccc(S(=O)(=O)N2[C@@H](c3ccc(C#N)cc3)C(C(=O)O)=C[C@H]2CC2CCCC2)cc1	27*	-1	.	4	2	.
CC(C)C[C@H](N)c1nnc(SCc2ccc(Cl)cc2)o1	22	-5	-2	-3	1	3
CCCn1nnc(NC(=O)Cc2ccc(Cl)cc2)n1	27*	7	6	2	1	-2
N#C/C(=C(/O)COC(=O)c1ccc(C#N)cc1)c1nc2ccccc2s1	6	8	14	12	25*	6
CC1(C)NC(=O)N(CCCOc2ccc(Br)cc2Cl)C1=O	7	9	-5	-1	7	2
O=C(c1sc2ccccc2c1Cl)N1CCN(c2ncccn2)CC1	1	5	28*	7	15	9
O=C(N/N=C/C=C/c1ccccc1)NC1CCCCC1	-3	4	-5	4	0	-6
CC(C)(C)c1ccc(OCC(=O)NCc2ccco2)c(Br)c1	15	3	-5	13	28*	-2
CNCc1ccccc1Sc1cc(O)ccc1O	1	5	-3	1	25*	4
C[C@@]12C(=O)N(CC3CC3)CC(=O)N1[C@H](C1CC1)[C@@H]1C(=O)N(c3ccccc3)C(=O)[C@@H]12	10	13	-8	-5	4	1
O=C1C=C(O)c2c(O)cccc2C1=O	.	.	7	.	27*	6

Screening results as filed in PubChem.
